Rows were chosen to be rich in hits. Some 1.6% of all compounds tested hit in one or more screens of this group.
KCNQ2 inh: blocks the rat KCNQ2 potassium channel. O88943. CHO-K1 KCNQ2, FluxOR thallium flux, 20 min; active compounds read low. B-score at 10 µM. 310,000 compounds, 1.1% hits. AID 2156;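 active = fluorescence ratio B-score at most minus 3 library SDs, with starting brightness B-score within 2 library SDs, cut at about -5.5 in these data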
Target sequence (O88943 whole entry, looked up): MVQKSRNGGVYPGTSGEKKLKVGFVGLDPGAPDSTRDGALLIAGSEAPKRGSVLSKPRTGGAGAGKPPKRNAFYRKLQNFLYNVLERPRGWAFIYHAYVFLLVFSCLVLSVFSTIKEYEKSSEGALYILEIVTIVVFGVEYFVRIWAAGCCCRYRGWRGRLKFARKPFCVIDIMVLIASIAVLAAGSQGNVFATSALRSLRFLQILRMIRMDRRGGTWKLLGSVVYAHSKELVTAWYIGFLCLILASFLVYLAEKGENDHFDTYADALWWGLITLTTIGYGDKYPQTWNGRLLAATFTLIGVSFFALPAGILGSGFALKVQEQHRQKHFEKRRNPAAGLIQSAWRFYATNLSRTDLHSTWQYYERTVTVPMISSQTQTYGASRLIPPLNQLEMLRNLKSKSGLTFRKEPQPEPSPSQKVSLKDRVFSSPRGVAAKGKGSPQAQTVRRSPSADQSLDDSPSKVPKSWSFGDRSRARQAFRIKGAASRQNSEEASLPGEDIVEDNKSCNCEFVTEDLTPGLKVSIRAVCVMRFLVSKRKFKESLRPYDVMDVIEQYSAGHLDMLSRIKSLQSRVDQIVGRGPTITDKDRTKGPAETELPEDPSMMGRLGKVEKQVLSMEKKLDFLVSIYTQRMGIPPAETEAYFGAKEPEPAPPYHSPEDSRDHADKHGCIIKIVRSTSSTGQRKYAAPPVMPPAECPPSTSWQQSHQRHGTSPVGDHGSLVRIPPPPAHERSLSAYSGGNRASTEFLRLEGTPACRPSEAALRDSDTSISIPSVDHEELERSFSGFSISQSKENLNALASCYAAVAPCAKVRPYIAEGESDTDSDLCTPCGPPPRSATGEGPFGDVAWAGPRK
KCNQ2 enhance: potentiators of rat KCNQ2 potassium channel; O88943; CHO-K1 KCNQ2, FluxOR thallium flux fluorescence; active compounds read high; B-score at 10 µM; 310,000 compounds, 0.54% hits; AID 2239;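 active = fluorescence ratio B-score at least 3 SD of library B-scores, with initial fluorescence B-score within 3 of them, cut at about 5.3 in these data; same plate scores as AID 2156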;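 also: B-score of peak minus minimum over baseline fluorescence ratio after K+ and Tl+ stimulus; positive B-score means potentiation of KCNQ2 with more thallium influx and brighter signal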
Kir21 conf inh: confirmation of mouse Kir2.1 potassium channel inhibitors; shares compounds with KCNQ2 enhance; Kir2.1-expressing cells, FluxOR thallium flux fluorescence; active compounds read low; Tl flux remaining, % of negative control (active compounds read low), % at 10 µM; 2,300 compounds, 41% hits;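 active = Primary-screen hit whose thallium flux fell at least 3 control SD below untreated wells in both duplicates, with normal baseline fluorescence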;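 also: 0% = blank wells without stimulus and 100% = stimulated no-compound controls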
HEK293 ctr: alters thallium flux in parental HEK293 cells, Kir2.1 counter-screen; shares compounds with KCNQ2 enhance; FluxOR thallium flux fluorescence; 0% = unstimulated blank wells; FluxOR signal as % of negative control (100 = no effect), % at 10 µM; 2,300 compounds, 19% hits;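 active = dye signal at least 3 control SD above or below untreated wells in both duplicates, raw fluorescence within 3, either direction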;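 also: percent is based on the flux ratio of peak minus minimum fluorescence over baseline F0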
CHO-K1 ctr: counter-screen for KCNQ2 potentiators: effect in parental CHO-K1 cells. activity increase over 3SD of controls, % at 10 µM. shares compounds with KCNQ2 enhance. 1,200 compounds, 43% hits. FluxOR thallium flux fluorescence; zero = vehicle mean+3SD, 100% = vehicle-minus-blank window;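 active = signal rise of at least 3 SD above the untreated control mean, in both duplicate wells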;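 also: counter screen of KCNQ2 potentiator hits so any rise reflects channel-independent effects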
KCNQ1 pot spec: tests whether KCNQ2 potentiators also act on human KCNQ1. shares compounds with KCNQ2 enhance. CHO KCNQ1 stable, FluxOR thallium flux fluorescence; beyond 3SD, as % of vehicle-control signal. activation over 3SD threshold, % at 10 µM. 1,200 compounds, 28% hits. AID 2283;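 active = fluorescence ratio rise of at least 3 SD of vehicle wells above their mean, in both replicate wells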;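 also: 0% = vehicle mean plus 3 SD and 100% = vehicle minus unstimulated blank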
KCNQ2 pot conf: confirmation of rat KCNQ2 potassium channel potentiators. shares compounds with KCNQ2 enhance. CHO-KCNQ2 cells, FluxOR thallium flux fluorescence. potentiation, less the hit threshold, % at 10 µM. 1,200 compounds, 68% hits. AID 2287;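 active = fluorescence ratio rising 3 SD or more over the vehicle control mean in both replicates, plus primary screen hit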;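 also: peak minus minimum thallium fluorescence divided by baseline after K/Tl stimulus; 0% = vehicle mean plus 3 SD and 100% = vehicle minus unstimulated blank difference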
Kir21 spec: mouse Kir2.1 off-target activity of KCNQ2 potentiators; shares compounds with KCNQ2 enhance; HEK293 Kir2.1, FluxOR thallium flux fluorescence; activity over 3SD threshold, % at 10 µM; 1,200 compounds, 2% hits; AID 2345;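 active = fluorescence ratio rise of at least 3 SD above the vehicle-control mean, seen in both replicates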;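 also: 0% = vehicle mean plus 3 SD and 100% = vehicle minus no-stimulus blank window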
KCNQ2 W236L MoA: potentiates the retigabine-insensitive rat KCNQ2 W236L mutant channel | shares compounds with KCNQ2 enhance | CHO KCNQ2-W236L, automated patch clamp current | 940 compounds, 10% hits | current increase over 3SD of negative controls (%), active compounds read high, % at 25 µM | AID 2558;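 active = current increase at least 3 SD of the untreated controls above them in both duplicate recordings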
Active calls of the source: *; i = inactive; / = not tested or not shown.

SMILES	KCNQ2 inh	KCNQ2 enhance	Kir21 conf inh	HEK293 ctr	others
COc1ccccc1N(CC(O)Cn1ccnc1C)S(=O)(=O)c1ccc(C)cc1 (centres undefined)	i	0.94	/	/
CCC(CC)C(=O)N1c2ccc(F)cc2CCC1C (centres undefined)	i	/	/	/
CC(C)CNC(=O)COC(=O)c1ccc2c(c1)C(=O)N(Cc1ccco1)C2=O	i	1.1	/	/
COCCCNC(=O)COc1ccc(S(=O)(=O)NCc2ccccc2)cc1Cl	i	0.79	/	/
O=C(CCC(=O)N1CCCCC1)Nc1ccc(Cl)c(Cl)c1	i	/	/	/
COc1ccc(C2=NOC(C(=O)Nc3ccc4c(c3)OCO4)C2)cc1OC (centres undefined)	i	0.8	/	/
COc1cc(CNCc2ccccn2)ccc1OCC(N)=O	i	1.8	/	/
O=C(Oc1c(Cl)cc(Cl)c2cccnc12)c1cccs1	i	11*	i	i	CHO-K1 ctr=-5;KCNQ1 pot spec=-38;KCNQ2 pot conf=-34;Kir21 spec=-41
Cc1sc2ncnc(SCC(=O)c3cccs3)c2c1C	i	6.9*	i	i	CHO-K1 ctr=-17;KCNQ1 pot spec=-5;KCNQ2 pot conf=-9;Kir21 spec=-31;KCNQ2 W236L MoA=i
O=c1c2ccccc2nc(-c2cccc(Cl)c2)n1O	i	8.7*	i	i	CHO-K1 ctr=74*;KCNQ1 pot spec=-22;KCNQ2 pot conf=46*;Kir21 spec=-26;KCNQ2 W236L MoA=i
CCc1cccc(N(C(=O)c2csnn2)C(C(=O)NC2CCCCC2)c2ccncc2)c1 (centres undefined)	i	0.17	/	/
Cc1[nH]c2ccccc2c1SCC(=O)N1CCCc2ccccc21	i	/	54%*	i
Cc1csc(NC(=O)CSc2nc(C(C)C)nc3ccccc23)n1	i	6.2*	/	/	CHO-K1 ctr=18*;KCNQ1 pot spec=-29;KCNQ2 pot conf=1.0*;Kir21 spec=-70;KCNQ2 W236L MoA=i
COc1ccc(/C=C(\NC(=O)c2ccc(C)cc2)C(=O)NCCCN2CCOCC2)cc1OC	i	/	/	/
CCCCc1c(C(=O)O)cc(OC)cc1C(=O)O	i	0.45	/	/
O=C(COC(=O)/C=C/c1ccccc1)NCc1ccccc1Cl	i	0.84	/	/
CC(C)CC(=O)NC(=S)Nc1nc(-c2cccc3ccccc23)cs1	i	8.4*	i	i	CHO-K1 ctr=3.5*;KCNQ1 pot spec=9.8*;KCNQ2 pot conf=-11;Kir21 spec=-20
COCCN1C(=O)N[C@@H](c2ccccc2)[C@H](C(=O)OC)[C@H]1C	i	0.78	/	/
Fc1ccc(C(CCNCc2ccccn2)c2ccc(Cl)cc2)cc1 (centres undefined)	i	/	34%*	i
CCC(=O)OCc1c(C(F)(F)F)nn(C)c1Sc1ccc(F)cc1	i	/	48%*	i
O=C(CCC1CCCC1)NNC(=O)c1ccccc1O	i	0.18	/	/
CN1CCN(C(=O)CC2(CC(=O)O)CCCC2)CC1	i	/	/	/
O=C(NNc1cccc(Cl)n1)Nc1ccc(F)cc1	i	0.77	/	/
COc1ccc(C(=O)NC(=S)N(Cc2ccccc2)Cc2ccccc2)cc1	i	19*	i	199%*	CHO-K1 ctr=136*;KCNQ1 pot spec=-6;KCNQ2 pot conf=-1;Kir21 spec=-28;KCNQ2 W236L MoA=i
CCOc1cc(CNCCO)cc(Br)c1OCc1ccccc1	i	/	i	i
C=CCOc1ccc(CNCCc2ccc(S(N)(=O)=O)cc2)cc1	i	1.1	/	/
CC(C)C[C@H](NC(=O)N1CCn2c1nc1ccccc12)C(=O)NCCc1ccccc1	i	/	/	/
O=C(/C=C/c1cccc(F)c1)N1CCN(c2ncccn2)CC1	i	1.5	/	/
